Reference: PubChem BioAssay (Tox21)
Records with an inconclusive call do not appear. The source made the active and inactive calls. Unless noted, calls follow the shape of the dose curve; as a rule, active = well fitted curve in the direction sought with a large enough effect in the repeat runs; inconclusive = weak or mixed curves; inactive = no such curve, though single readings can be large; an effect the other way counts as inactive or inconclusive.

Legend:
[1] = qHTS assay to identify small molecule that activate the aryl hydrocarbon receptor (AhR) signaling pathway - cell viability counter screen (AID 743086);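 also: HepG2 liver cells carrying the AhR DRE luciferase reporter; series mostly up to about 70 µM; nearly all actives have a fitted effect of over 45% in size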
Procedure, shortened: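 Cytotoxicity counter screen: CellTiter-Fluor signal (30 min, 37 C) in 4000 HepG2 cells/well carrying the DRE-luciferase reporter, following 24 h compound exposure at 37 C.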

[2] = qHTS assay to identify small molecule antagonists of the peroxisome proliferator-activated receptor gamma (PPARg) signaling pathway - cell viability counter screen (AID 743194); also: nearly all actives have a fitted effect of over 55% in size
Procedure, shortened: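 Viability was measured as CellTiter-Glo luminescence in GeneBLAzer PPARg UAS-bla HEK293H cells. These cells had been exposed 17 h at 37 C to compounds together with rosiglitazone at 50 nM final, with the beta-lactamase readout taken in the same wells.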

[3] = qHTS assay for small molecule agonists of the antioxidant response element (ARE) signaling pathway - cell viability counter screen (AID 743203; calls by dose curve; also: nearly all actives have a fitted effect of over 55% in size)
Procedure, shortened: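 Viability counter screen: stably transfected ARE-bla HepG2 line, 16 hrs compound exposure at 37C/5% CO2, ATP-based CellTiter-Glo luminescence measured in the reporter wells.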

[4] = qHTS assay for small molecule activators of the heat shock response signaling pathway - cell viability counter screen (AID 743209); also: nearly all actives have a fitted effect of over 50% in size
Procedure, shortened: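 Viability of HSE-bla HeLa cells is measured with CellTiter-Glo in the wells already used for the reporter read. Compound exposure lasts 5 h at 37 C, and luminescence is read after 30 min at room temperature.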

[5] = qHTS assay to identify small molecule antagonists of the peroxisome proliferator-activated receptor delta (PPARd) signaling pathway - cell viability counter screen (AID 743213); also: nearly all actives have a fitted effect of over 50% in size
Procedure, shortened: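 Luminescence from CellTiter-Glo, added after the bla read and incubated 30 min at room temperature, gives viability of HEK293H PPARd-bla cells exposed to compounds for 17 h at 37 C with 300 nM L165041.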

[6] = target: Bile acid receptor (Homo sapiens) (UniProt Q96RI1); assay: qHTS assay to identify small molecule antagonists of the farnesoid-X-receptor (FXR) signaling pathway (AID 743217; active = well fitted inhibition curve with a large enough effect in the signal ratio in the repeat runs, not every such curve was filed as active; the % refers to the signal ratio)
Sequence of Bile acid receptor (Homo sapiens) (Q96RI1 whole entry, looked up): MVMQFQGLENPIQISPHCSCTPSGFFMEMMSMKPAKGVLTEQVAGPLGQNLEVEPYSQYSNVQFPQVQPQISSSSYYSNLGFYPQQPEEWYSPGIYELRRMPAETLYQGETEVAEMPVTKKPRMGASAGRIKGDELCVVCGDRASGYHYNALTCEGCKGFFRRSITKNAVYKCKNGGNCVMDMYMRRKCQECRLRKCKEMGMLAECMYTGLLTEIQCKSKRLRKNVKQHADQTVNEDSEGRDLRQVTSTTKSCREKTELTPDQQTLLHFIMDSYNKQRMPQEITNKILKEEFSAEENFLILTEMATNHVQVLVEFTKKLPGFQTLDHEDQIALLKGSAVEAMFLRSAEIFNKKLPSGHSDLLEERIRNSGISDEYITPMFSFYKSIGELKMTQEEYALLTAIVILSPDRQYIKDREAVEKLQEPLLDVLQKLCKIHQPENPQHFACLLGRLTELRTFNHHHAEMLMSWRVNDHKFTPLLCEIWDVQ
Procedure, shortened: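 Screen of the Tox21 10K library in quantitative HTS format using FXR-UAS-bla HEK 293T reporter cells. Agonist chenodeoxycholic acid, 50 uM final, added with compounds; 16 h incubation at 37 °C; beta-lactamase FRET fluorescence measured.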

[7] = qHTS assay to identify small molecule antagonists of the farnesoid-X-receptor (FXR) signaling pathway - cell viability counter screen (AID 743221; active = well fitted cell-killing curve with a large enough effect in the repeat runs, not every such curve was filed as active; also: nearly all actives have a fitted effect of over 50% in size)
Procedure, shortened: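 Luminescence from CellTiter-Glo measures cytotoxicity in GeneBLAzer FXR-UAS-bla HEK 293T cells. Cells were exposed to compounds with 50 uM chenodeoxycholic acid (final) for 16 h at 37 C, in wells also used for the reporter readout.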

[8] = target: Vitamin D3 receptor (Homo sapiens) (UniProt P11473); assay: qHTS assay to identify small molecule agonists of the vitamin D receptor (VDR) signaling pathway (AID 743222; calls by dose curve)
Sequence of Vitamin D3 receptor (Homo sapiens) (P11473 whole entry, looked up): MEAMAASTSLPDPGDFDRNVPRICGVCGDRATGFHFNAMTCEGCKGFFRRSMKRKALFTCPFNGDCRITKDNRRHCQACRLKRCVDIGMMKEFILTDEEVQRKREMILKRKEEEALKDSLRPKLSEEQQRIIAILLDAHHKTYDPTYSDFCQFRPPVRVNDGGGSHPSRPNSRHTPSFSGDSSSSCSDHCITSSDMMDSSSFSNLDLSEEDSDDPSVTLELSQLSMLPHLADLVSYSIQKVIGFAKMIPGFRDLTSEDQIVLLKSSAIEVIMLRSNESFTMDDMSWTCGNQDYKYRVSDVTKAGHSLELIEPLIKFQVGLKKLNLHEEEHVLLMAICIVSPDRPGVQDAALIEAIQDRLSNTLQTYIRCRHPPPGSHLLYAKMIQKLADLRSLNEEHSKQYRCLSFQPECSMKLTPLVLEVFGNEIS
Procedure, shortened: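 Fluorescence from cleaved LiveBLAzer B/G FRET substrate served as readout. VDR-bla cells had been treated 16 h at 37C with test compounds in DMSO, following a 4 h settling period, and substrate was loaded for 2 h at RT.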

[9] = target: Vitamin D3 receptor (Homo sapiens) (UniProt P11473); assay: qHTS assay to identify small molecule antagonists of the vitamin D receptor (VDR) signaling pathway (AID 743223; active = well fitted inhibition curve with a large enough effect in the signal ratio in the repeat runs, not every such curve was filed as active; the % refers to the signal ratio)
Procedure, shortened: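 Antagonist mode uses 1alpha,25-dihydroxyvitamin D3 at 3 nM final as stimulus. VDR-bla cells receive compounds in DMSO, incubate 16 h at 37C, then a beta-lactamase FRET substrate for 2 h at room temperature before fluorescence measurement.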

[10] = qHTS assay to identify small molecule agonists of the vitamin D receptor (VDR) signaling pathway - cell viability counter screen (AID 743224); also: series mostly up to about 63 µM; nearly all actives have a fitted effect of over 50% in size
Procedure, shortened: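 Compounds were pin-transferred onto VDR-bla cells plated 4 h earlier; following 16 h incubation at 37C, cell viability was quantified by CellTiter-Glo luminescence after 30 min at room temperature.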

[11] = qHTS assay for small molecule activators of the heat shock response signaling pathway (AID 743210; active = well fitted activation curve with a large enough effect in the signal ratio in the repeat runs, with a control signal flat, not every such curve was filed as active; the % refers to the signal ratio; also: series mostly up to about 63 µM)
Procedure, shortened: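 Compound exposure lasted 5 h at 37 C in HeLa cells carrying a heat-shock-element-driven beta-lactamase reporter. Read-out: fluorescence intensity after 2.5 h room-temperature loading with LiveBLAzer B/G FRET substrate.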

[12] = qHTS assay to identify small molecule agonists of the peroxisome proliferator-activated receptor delta (PPARd) signaling pathway - cell viability counter screen (AID 743211); also: nearly all actives have a fitted effect of over 55% in size
Procedure, shortened: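 HEK293H PPARd-bla, 3000 cells/well; 5 h preincubation 37C/5% CO2; cpd in DMSO, 17 h 37C; B/G FRET substrate 2 h RT; CellTiter-Glo 30 min RT, luminescence.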

[13] = target: Peroxisome proliferator-activated receptor delta (Homo sapiens) (UniProt Q03181); assay: qHTS assay to identify small molecule antagonists of the peroxisome proliferator-activated receptor delta (PPARd) signaling pathway (AID 743215; active = well fitted inhibition curve with a large enough effect in the signal ratio in the repeat runs, not every such curve was filed as active; the % refers to the signal ratio;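 also: cells stimulated with agonist L165041 at 300 nM final during compound exposure; series mostly up to about 62 µM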)
Sequence of Peroxisome proliferator-activated receptor delta (Homo sapiens) (Q03181 whole entry, looked up): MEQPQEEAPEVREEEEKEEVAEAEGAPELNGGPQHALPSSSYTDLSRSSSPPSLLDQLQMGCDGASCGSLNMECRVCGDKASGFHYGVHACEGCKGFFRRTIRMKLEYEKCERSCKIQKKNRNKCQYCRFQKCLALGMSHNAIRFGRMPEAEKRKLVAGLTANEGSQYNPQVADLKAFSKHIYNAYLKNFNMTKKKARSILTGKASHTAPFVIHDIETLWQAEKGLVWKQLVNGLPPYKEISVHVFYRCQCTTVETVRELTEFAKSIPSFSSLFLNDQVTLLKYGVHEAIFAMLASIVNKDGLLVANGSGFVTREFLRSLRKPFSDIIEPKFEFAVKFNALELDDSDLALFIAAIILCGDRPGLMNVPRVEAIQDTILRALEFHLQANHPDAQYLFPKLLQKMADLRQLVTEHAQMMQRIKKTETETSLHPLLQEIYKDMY
Procedure, shortened: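 Plated HEK293H PPARd-bla cells rested 5 h at 37 C and 5% CO2. Compound, then agonist L165041 at 300 nM final, was added; 17 h at 37 C followed. Substrate loading, 2 h room temperature, fluorescence measured.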

[14] = qHTS assay to identify small molecule agonists of the farnesoid-X-receptor (FXR) signaling pathway - cell viability counter screen (AID 743218); also: nearly all actives have a fitted effect of over 45% in size
Procedure, shortened: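 Viability of FXR-bla HEK 293T cells is measured by ATP-based CellTiter-Glo luminescence following 16 h compound treatment at 37 C and a prior 2 h room-temperature beta-lactamase substrate step.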

[15] = target: Peroxisome proliferator-activated receptor delta (Homo sapiens) (UniProt Q03181); assay: qHTS assay to identify small molecule agonists of the peroxisome proliferator-activated receptor delta (PPARd) signaling pathway (AID 743212; calls by dose curve;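 also: HEK293H cells with PPARd UAS beta-lactamase reporter GeneBLAzer system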)
Procedure, shortened: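 Beta-lactamase reporter readout: a ratiometric FRET signal from the LiveBLAzer substrate after 2 h at room temperature. Compound exposure at 37 °C in PPARδ-bla HEK293H cells driven by an upstream activator sequence.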

[16] = target: Peroxisome proliferator-activated receptor gamma (Homo sapiens) (UniProt P37231); assay: qHTS assay to identify small molecule agonists of the peroxisome proliferator-activated receptor gamma (PPARg) signaling pathway (AID 743094; active = well fitted activation curve with a large enough effect in the signal ratio in the repeat runs, not every such curve was filed as active; the % refers to the signal ratio)
Sequence of Peroxisome proliferator-activated receptor gamma (Homo sapiens) (P37231 whole entry, looked up): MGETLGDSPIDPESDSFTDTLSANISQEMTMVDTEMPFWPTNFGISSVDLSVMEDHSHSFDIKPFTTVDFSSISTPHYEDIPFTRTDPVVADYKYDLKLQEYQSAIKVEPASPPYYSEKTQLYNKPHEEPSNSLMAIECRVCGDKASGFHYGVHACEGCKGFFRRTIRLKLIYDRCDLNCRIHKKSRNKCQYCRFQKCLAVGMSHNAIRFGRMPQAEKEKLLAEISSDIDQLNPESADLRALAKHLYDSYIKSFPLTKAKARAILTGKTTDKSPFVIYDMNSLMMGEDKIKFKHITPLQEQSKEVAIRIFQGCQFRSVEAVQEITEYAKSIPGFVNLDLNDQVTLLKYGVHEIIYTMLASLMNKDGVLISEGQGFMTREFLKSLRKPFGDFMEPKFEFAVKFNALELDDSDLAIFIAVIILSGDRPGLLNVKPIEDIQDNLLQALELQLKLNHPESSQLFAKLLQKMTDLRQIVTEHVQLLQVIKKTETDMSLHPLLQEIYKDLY
Procedure, shortened: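 Reporter activation was scored by fluorescence of cleaved LiveBLAzer B/G substrate (1 h, room temperature) in PPARg-bla HEK293H cells previously treated 17 h at 37C with DMSO-dissolved compounds.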

[17] = target: Peroxisome proliferator-activated receptor gamma (Homo sapiens) (UniProt P37231); assay: qHTS assay to identify small molecule antagonists of the peroxisome proliferator-activated receptor gamma (PPARg) signaling pathway (AID 743191; calls by dose curve; also: series mostly up to about 63 µM; nearly all actives have a fitted effect of over 30% in size)
Procedure, shortened: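 Beta-lactamase reporter under UAS control in HEK293H PPARg-bla cells; compound treatment 17 h at 37C. Read-out: fluorescence intensity after 1 h room-temperature incubation with LiveBLAzer B/G FRET substrate.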

[18] = qHTS assay for small molecule agonists of the antioxidant response element (ARE) signaling pathway (AID 743202; active = well fitted activation curve with a large enough effect in the signal ratio in the repeat runs, not every such curve was filed as active; the % refers to the signal ratio)
Procedure, shortened: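 After 16 hours of compound treatment at 37 C, HepG2 cells with a stably integrated ARE-driven beta-lactamase reporter were loaded 2 hours at room temperature with LiveBLAzer B/G FRET substrate and fluorescence intensity measured.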

[19] = target: Bile acid receptor (Homo sapiens) (UniProt Q96RI1); assay: qHTS assay to identify small molecule agonists of the farnesoid-X-receptor (FXR) signaling pathway (AID 743220; active = well fitted activation curve with a large enough effect in the signal ratio in the repeat runs, not every such curve was filed as active; the % refers to the signal ratio)
Procedure, shortened: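 FXR-UAS-bla HEK 293T cells carrying a UAS-driven beta-lactamase reporter were plated for 5 h at 37C/5% CO2, then exposed to DMSO-dissolved Tox21 10K compounds for 16 h at 37C. A LiveBLAzer B/G FRET substrate was loaded for 2 h at room temperature before fluorescence reading.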

Measured: Potency

CC(C)=CCC/C(C)=C/C#N
inactive: [1] | [2] | [3] | [4] | [5] | [6] | [7] | [8] | [9] | [10]

CCCCCCCCCCCCCCC(=O)O
inactive: [1] | [2] | [3] | [4] | [11] | [12] | [13] | [14] | [7] | [9]

Nc1ccn([C@@H]2O[C@H](CO)[C@@H](O)C2O)c(=O)n1 (stereo not given in full)
not listed: [9] | [16] | [17] | [18] | [19]
inactive: all other assays above

CC1=NN(c2cc(S(=O)(=O)O)ccc2Cl)C(=O)C1N=Nc1ccccc1 (stereo not given)
not listed: [1] | [10] | [11] | [14]
inactive: all other assays above

CCOC(=O)C(=O)CCCCCCl
not listed: [1] | [6] | [16]
inactive: all other assays above

C1CCC2=NCCCN2CC1
inactive: [1] | [2] | [3] | [4] | [11] | [5] | [14] | [7] | [9] | [10]

CCCC(=O)O[C@]1(C(=O)CC)CC[C@H]2[C@@H]3CCC4=CC(=O)CC[C@]4(C)[C@H]3[C@@H](O)C[C@@]21C
inactive: [2] | [3] | [4] | [11] | [5] | [13] | [14] | [7] | [10]

C=CN1CCCCCC1=O
not listed: [6] | [9] | [12] | [14] | [16] | [17] | [19]
inactive: all other assays above

COc1cc(C)nc(-n2nc(C)cc2OC)n1
not listed: [8] | [9] | [11] | [16] | [17] | [18] | [19]
inactive: all other assays above

Cc1coc2ccccc2c1=O
not listed: [1] | [8] | [9] | [13] | [14] | [16] | [19]
inactive: all other assays above

CC1=NN(c2cccc(S(=O)(=O)O)c2)C(=O)C1
not listed: [5] | [6] | [8] | [13] | [14] | [16] | [18] | [19]
inactive: all other assays above

C=C(C)C(=O)OCC1CCCO1 (stereo not given)
not listed: [10] | [16] | [17]
inactive: all other assays above

CN(C)CCCCCCN(C)C
not listed: [1] | [5] | [10] | [13] | [15] | [16] | [17] | [19]
inactive: all other assays above

CCO[Si](OCC)(OCC)c1ccccc1
not listed: [10] | [13] | [15] | [16] | [17]
inactive: all other assays above

Cc1nc(C2CCCCC2)c(-c2ccc(S(N)(=O)=O)c(F)c2)o1
inactive: [2] | [3] | [4] | [11] | [12] | [6] | [14] | [19] | [7] | [9]

Cc1ccc(-c2ccccc2C#N)cc1
not listed: [1] | [5] | [16]
inactive: all other assays above

CC(C)C(=O)OC(=O)C(C)C
not listed: [2] | [6] | [9] | [14] | [16] | [17] | [19]
inactive: all other assays above
